{
  "source": "PubChem BioAssay (NCI)",
  "note": "Compounds without any hit were thinned out: in the full panel of roughly 83,000, 20% have a hit.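 Results are percent growth after 48 hours of single-concentration exposure. 100 means growth as in untreated cells, lower positive values show inhibition; negative values down to -100 show cell death.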 Unmarked numbers belong to inactive results. The source made the active and inactive calls. Rule for the calls: active = growth percent below 10; inactive = the rest.",
  "data": [
    {"test_system": "HL-60(TB) leukemia", "assay": "NCI-60 one-dose screen, 48 h (100 = growth as untreated, 0 = no growth, -100 = all killed)", "conditions": "10 µM unless noted", "values": [
      {"molecule": "FC(F)(F)c1nc2c(NCc3ccc(-c4ccccc4)cc3)cccc2[nH]1", "growth": "21.1%"},
      {"molecule": "c1ccc2cc(Cn3cc[n+](Cc4ccc5ccccc5c4)c3)ccc2c1", "growth": "-33.6% (active)"},
      {"molecule": "CCC(=O)c1ccc(O)c(OC)c1", "growth": "102%"},
      {"molecule": "O=C(Cc1nc2ccc([N+](=O)[O-])cc2nc1CC(=O)c1cccnc1)c1cccnc1", "growth": "67.5%"},
      {"molecule": "Cc1cc(Cl)ccc1Nc1nc(C(F)(F)F)ccc1C(=O)N/N=C/c1cccc(O)c1", "growth": "4.08% (active)"},
      {"molecule": "CC(C)C1=NOC(=O)C1=Cc1cn(-c2cccnc2)nc1-c1ccccc1", "growth": "-0.56% (active)"},
      {"molecule": "CC1(C)S[C@@H]2[C@H](NC(=O)[C@H](C(=O)O)c3cccs3)C(=O)N2[C@H]1C(=O)O", "growth": "106%"},
      {"molecule": "COc1cccc2c(=O)c3c(sc12)c(NCCN(C)C)nc1ccccc13", "growth": "15.1%"},
      {"molecule": "Cn1ccnc1C(=O)/C=C/c1ccccc1", "growth": "8.05% (active)"},
      {"molecule": "CCCN1C(=O)/C(=c2\\sc3n(c2=O)C2C(NN=3)N(CC)C(=O)N2CC)c2ccccc21", "note": "(stereo not given)", "growth": "-40.8% (active)"},
      {"molecule": "COc1ccc(S(=O)(=O)c2ccc(C(N)=O)cc2)cc1NC(=O)c1[nH]c(C)c2c1CCCCC2=O", "growth": "4.2% (active)"},
      {"molecule": "Nc1nc(Cl)cc(=O)n1Cc1ccccc1", "growth": "100%"},
      {"molecule": "COc1cc2c(c(OC)c1OC)-c1ccc(NNC(=S)N(Cc3cccc(C[N+](Cc4cccc(CNC56CC7CC(CC(C7)C5)C6)c4)(Cc4cccc(CNC56CC7CC(CC(C7)C5)C6)c4)Cc4cccc(CN(C(=S)NNc5ccc6c(cc5=O)[C@@H](NC(C)=O)CCc5cc(OC)c(OC)c(OC)c5-6)C56CC7CC(CC(C7)C5)C6)c4)c3)C34CC5CC(CC(C5)C3)C4)c(=O)cc1[C@@H](NC(C)=O)CC2", "note": "(stereo not given in full)", "growth": "-63.4% (active)"},
      {"molecule": "O=C(NC1CCCCC1)c1ccc(Cl)cc1", "growth": "92.8%"},
      {"molecule": "CC(=O)OCC(=O)C1CCC=CC1OC(C)=O", "note": "(stereo not given)", "growth": "99.3%"},
      {"molecule": "O[C@H]1CO[C@H]2[C@@H]1OC[C@@H]2Oc1ccc(Nc2ccnc(Nc3ccc(O[C@H]4CO[C@H]5[C@@H]4OC[C@@H]5O)c(Cl)c3)n2)cc1Cl", "growth": "-7.8% (active)"},
      {"molecule": "COc1cc2ncn3c(=O)c4c5c(sc4nc3c2cc1OC)CCCC5", "growth": "106%"},
      {"molecule": "O=C(Cn1cc(CSc2nc3ccccc3o2)nn1)Nc1ccc([N+](=O)[O-])cc1", "growth": "98.2%"},
      {"molecule": "Oc1[nH]c2ccccc2c1/C=c1/cc2c(c(-c3ccc(F)cc3)n1)=Nc1ccccc1-2", "growth": "-39.1% (active)"},
      {"molecule": "COc1ccc2c(c1OC)C(=O)O[C@@H]2[C@H]1c2c(c(C#CC#Cc3ccc(F)c(F)c3)c3c(c2OC)OCO3)CCN1C", "growth": "76.9%"},
      {"molecule": "O=C1OCC/C1=C\\OCCCO/C=C1\\CCOC1=O", "growth": "104%"},
      {"molecule": "NNC(=O)c1nc2ccccc2[nH]1", "growth": "101%"},
      {"molecule": "c1ccc2oc(-c3cnc4nonc4n3)cc2c1", "growth": "90.9%"},
      {"molecule": "CC1=C[C@@H]2c3c(c(O)c(O)c4oc5cc(O)cc(O)c5c(=O)c34)[C@@H](c3cc(O)c(O)c4oc5cc(O)cc(O)c5c(=O)c34)[C@@H]2C(C)(C)C1", "growth": "-3.85% (active)"},
      {"molecule": "O=C(Nc1cccc(-n2ccc3c(NC(=O)c4ccccc4)ncnc32)c1)Nc1ccc(Cl)c(C(F)(F)F)c1", "growth": "-1.92% (active)"},
      {"molecule": "C/C=C(\\C)C(=O)N[C@H]1[C@@H](OC(C)=O)C[C@]2(C)C3CC[C@@]4(C)C(CC[C@@H]4C(C)N(C)C)C3CCC2[C@H]1O", "note": "(stereo not given in full)", "growth": "70.5%"},
      {"molecule": "c1ccc2nc(N3CCOCC3)c(N3CCCCC3)nc2c1", "growth": "98.9%"},
      {"molecule": "CC(C)(C)OC(=O)c1ccc(NCc2cc(O)ccc2O)cc1", "growth": "-39.3% (active)"},
      {"molecule": "COc1cccc2c1C(=O)c1c(O)c3c(c(O)c1C2=O)C[C@@](O)(/C(C)=N/NC(=O)c1ccc(Cl)cc1)C[C@@H]3OC1CC(N)C(O)C(C)O1", "note": "(stereo not given in full)", "growth": "-53.4% (active)"},
      {"molecule": "O=C(Nc1cc([N+](=O)[O-])c2[nH]c(=O)c3ccccc3c2c1)C(F)(F)F", "growth": "94.4%"},
      {"molecule": "COc1cc(/C=N/NC(=O)c2ccc(C(F)(F)F)nc2Nc2cc(Cl)ccc2C)cc(OC)c1OC", "growth": "107%"},
      {"molecule": "N#Cc1nc2c(S(=O)(=O)c3ccccc3)c(N)n(Cc3cccnc3)c2nc1C#N", "growth": "53%"},
      {"molecule": "C=C(Cl)[C@@](Cl)(CBr)CC[C@@H](Br)C(C)(C)Cl", "growth": "-68.1% (active)"},
      {"molecule": "O=[N+]([O-])c1cnc(N2CCN(CC3CC3)CC2)nc1N1CCN(CC2CC2)CC1", "growth": "99.2%"},
      {"molecule": "O=C(Nc1ccc(Cl)cc1)Nc1ccc(Nc2nncc3ccccc23)cc1", "growth": "18.1%"},
      {"molecule": "CCN1CCN(C(=O)[C@@]2(C)CC[C@]3(C)CC[C@]4(C)C(=CC(=O)[C@@H]5[C@@]6(C)CC[C@H](OCCC#N)C(C)(C)[C@@H]6CC[C@]54C)[C@@H]3C2)CC1", "growth": "90.3%"},
      {"molecule": "COC(=O)C12C3C(=O)N(c4ccc(OC)cc4)C(=O)C3C(c3cn(-c4ccccc4)nc3C)N1[C@H](c1cn(-c3ccccc3)nc1C)[C@@H]1C(=O)N(c3ccc(OC)cc3)C(=O)[C@@H]12", "note": "(stereo not given in full)", "growth": "106%"},
      {"molecule": "C=C(C)[C@@H]1CC[C@]2(C)[C@H](CC[C@@H]3[C@@H]([C@@](C)(O)CCC=C(C)C)CC[C@]32C)[C@@]1(C)CCC(=O)N1CCN(C)CC1", "growth": "-32.3% [100 µM] (active)"},
      {"molecule": "Clc1cc(Cl)c(Cl)c(-c2nc(-c3cccnc3)cs2)c1", "growth": "-3.35% (active)"},
      {"molecule": "O=C(Nc1nc(-c2ccccc2Cl)cs1)c1cc(-c2ccc(Cl)cc2)nc2ccc(Cl)cc12", "growth": "-21.9% (active)"}
    ]}
  ]
}
